Reference: PubChem BioAssay (NCI)
This is part of a sample that, as a whole, favours compounds with a hit. Of some 83,000 tested, about 20% had one in any assay.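 Activity criterion: percent growth below 10, measured after cells in 96-well plates were exposed to a single compound concentration for 48 hours.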 Unmarked numbers belong to inactive results. Active and inactive are the calls of the source.

Columns and labels:
Assay in all cases: NCI-60 one-dose screen, 48 h (100 = growth as untreated, 0 = no growth, -100 = all killed)
Details in all cases: 10 µM unless noted
[1] = system: SK-MEL-2 melanoma
[2] = system: SN12C renal
[3] = system: UO-31 renal
[4] = system: TK-10 renal
[5] = system: ACHN renal
[6] = system: CAKI-1 renal
[7] = system: A498 renal
[8] = system: SR leukemia
[9] = system: RPMI-8226 leukemia
[10] = system: OVCAR-5 ovarian
[11] = system: OVCAR-4 ovarian
[12] = system: SK-OV-3 ovarian
[13] = system: IGROV1 ovarian
[14] = system: OVCAR-3 ovarian
[15] = system: HS 578T breast
[16] = system: NCI/ADR-RES ovarian
[17] = system: CCRF-CEM leukemia
[18] = system: MOLT-4 leukemia
[19] = system: OVCAR-8 ovarian
[20] = system: EKVX NSCLC

Compound | growth [1] [%] | growth [2] [%] | growth [3] | growth [4] | growth [5] | growth [6] | growth [7] | growth [8] | growth [9] | growth [10] [%] | growth [11] | growth [12] | growth [13] | growth [14] | growth [15] | growth [16] | growth [17] | growth [18] | growth [19] | growth [20] [%]
O=C1NC(=Nc2ccc(S(=O)(=O)Nc3nccs3)cc2)S/C1=C\c1coc2ccccc2c1=O | 133 | 95.3 | 82.6% | 133% | 98.6% | 103% | 101% | 88.9% | 101% | 121 | 102% | 91.5% | 98.1% | 117% | 90.8% | 106% | – | – | – | –
CC(C)=CCC/C(C)=C/CC/C(C)=C/CC/C(C)=C/CSC[C@H](NC(=O)CCCCCN1CCN(C)CC1)C(=O)NC1CCCCC1 | 97.6 | 97.7 | 67.3% | 111% | 83.4% | – | 92.9% | 2.5% (active) | 63.4% | 85 | – | 96.5% | 80.6% | 91.1% | 95.7% | 86.9% | 17.4% | 45.2% | 90.3% | –
C#Cc1cc2c(N)c(C(=O)c3cc(OC)c(OC)c(OC)c3)[nH]c2cc1OC | 15.6 | 67.9 | 35.7% | 58.6% | 35.7% | – | -19.1% (active) | 7.33% (active) | 26.7% | 37.5 | – | 28.8% | 32.6% | 0.789% (active) | 1.91% (active) | 21.9% | 16% | 32% | 47.8% | –
Fc1ccc2nc(-c3cc(-c4ccc5c(c4)OCO5)n[nH]3)[nH]c2c1 | 42.7 | 65.2 | 73.4% | 75.9% | 49% | 41% | 71.7% | 10% | 10.3% | 84.3 | 57.2% | 70.3% | 62.3% | 5.87% (active) | 78.2% | 42.4% | – | – | – | –
COc1cc(-c2cc(-c3nc4ccc(F)cc4[nH]3)[nH]n2)cc(OC)c1OC | 17.5 | 33.8 | 26.1% | 63.7% | 19.6% | 28.4% | 8.73% (active) | 12.6% | -37.3% (active) | 88.5 | -2.29% (active) | 13.3% | 43.6% | 24% | – | -6.05% (active) | – | – | – | –
Oc1cc(/C=C/c2nc(N3CCOCC3)c3cc(Cl)c(Cl)cc3n2)cc(O)c1O | 102 | 104 | 95.2% | 95.8% | 99.9% | – | 92.5% | 87.8% | 103% | 102 | 110% | – | 108% | – | 118% | 100% | 109% | 85.3% | 107% | –
Cc1cc(C=O)c(C)c2c1[nH]c1ccccc12 | 75.6 | 95.8 | 74.3% | 78% | 88.4% | – | -84.1% (active) | 85.5% | 93.9% | 62.4 | 87.8% | 106% | 97.6% | 108% | 107% | 94.2% | 83.5% | 86.1% | 93% | –
Nc1nc(N)c2nc3c(nc2n1)CCCCCCCCCC3 | 77.5 | 43.2 | 48.7% | 80.3% | 39.4% | – | 93.6% | 32.2% | 85.6% | 69.4 | 61.9% | 78.9% | 37.1% | 81.9% | 72.6% | 52.9% | 3.44% (active) | 45.3% | 39.9% | –
COc1ccc(C(=O)c2cc(OC)c(OC)c(OC)c2)cc1/C=C/C(=O)c1cc(OC)c(OC)c(OC)c1 | 116 | 96.2 | 66.2% | 140% | 89.3% | – | 96.2% | 43.2% | 67% | 88.7 | – | 105% | 95.9% | 99.3% | 82.4% | 81.1% | 60.5% | 88.3% | 86.7% | –
Nc1c(C(=O)Nc2cccc(Cl)c2)sc2ncc(Cl)cc12 | – | 79.3 | 80.5% | 118% | 23.9% | 82.6% | 103% | 66.3% | 75% | 88.8 | -4.92% (active) | – | 79.5% | 71.4% | – | – | – | 75.8% | 81.9% | –
NC(=O)[C@@H]1CC2CCC1C2 (stereo partly specified) | 119 | – | 99.7% | 120% | 102% | – | 87.9% | 90.6% | 93.3% | 95 | 106% | 101% | 110% | 93.4% | – | 121% | 37.4% | 102% | 108% | –
O=C1c2ccccc2C(=Cc2ccccc2)c2ccccc21 | – | 22.3 | 28% | -7.83% (active) | 28.1% | – | -17.4% (active) | 8.17% (active) | 22.4% | 43.3 | 6.28% (active) | -3.56% (active) | 40% | -36.5% (active) | – | -64.4% (active) | 11.7% | 17.3% | 21.6% | 11.3
COc1cc2[nH]c(C(=O)c3cc(OC)c(OC)c(OC)c3)c(N)c2cc1C#CCO | 29.6 | 45.1 | 31.5% | 66.2% | 23% | – | -16.8% (active) | 0.173% (active) | 26.8% | 15.9 | – | 18.3% | 22.9% | -17.8% (active) | 19.8% | 37.8% | 11.5% | 29.6% | – | –
CN1CCN(c2nc(-c3cccc4ccccc34)nc3sc4c(c23)CCCCCC4)CC1 | 106 | – | 46% | 113% | 82.7% | – | 94.2% | 47.1% | 79.3% | 90.2 | 83.8% | 89.2% | 72.6% | – | 86.1% | 87.4% | 75.2% | 74% | 93% | –
COC(=O)C(N)CSC(c1ccccc1)(c1ccccc1)c1ccccc1 (stereo unspecified) | – | 39.9 | 52.6% | 49.5% | 57% | – | 34.1% | 7.6% (active) | 30.9% | 33.3 | 79.8% | 19.4% | 28.6% | 20.7% | 21.5% | 68.4% | 13.7% | 8.4% (active) | 36.8% | –
CC(C)(C)c1ccc(OP(=S)(N/N=C/c2ccccc2O)Oc2ccc(C(C)(C)C)cc2)cc1 | – | 72.6 | 61% | 74.4% | 87.7% | 62.7% | 89.9% | 61.6% | 45.8% | – | 65.1% | 65.2% | 63.5% | 47.5% | 94.5% | 87.8% | 68.6% | 43.7% | 82.8% | –
C/C(=N\Nc1ccc2ccccc2n1)c1ccccn1 | – | 17.5 | -39.2% (active) | 15.2% | -3.16% (active) | -10.9% (active) | 11.1% | 6.18% (active) | 1.84% (active) | 24 | 21.2% | 24.7% | -2.71% (active) | 8.54% (active) | 49% | 1.66% (active) | -5.75% (active) | 1.13% (active) | 6.43% (active) | –
COc1ccc(-c2nc3ccccn3c2-c2nc3ccc(Cl)cc3[nH]2)cc1 | 97.5 | – | 97.6% | 103% | 86.3% | 93.2% | 91.9% | 70.3% | 43.7% | 102 | 86% | 107% | 102% | 73.9% | 93.6% | 90.3% | – | – | – | –
